Results reported in PubChem BioAssay AID651640 (Broad Institute, 2012).
The campaign covered roughly 350,000 compounds. About 6,000 (1.7%) were called active. Inconclusive results (about 5%) are left out. No stated cut-off is given here; in the data, active means CPE inhibition above about 20% (passing the limit was not always enough); inconclusive means no clear call, values can overlap the other calls; tested in BHK-21 cells. What follows is part of a selection rich in actives, with near analogues and random picks from the rest.

Assay: protection of cells from dengue 2 killing – plate reader, single concentration, primary screen (AID 651640);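 further: 0% = median of neutral control wells and 100% = median of positive control wells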
Details: DENV2-infected cells, cytopathic effect rescue, at 9.99 µM, active compounds read high

SMILES | CPE inhibition
CN(C)C(=O)c1cccc(-c2ccc([C@H]3[C@H](CO)N4C(=O)CN(C(=O)Cc5ccccc5)C[C@@H]34)cc2)c1 | 4.14% (inactive)
COc1ccccc1C(=O)NCCC(=O)NN1C(=O)NC2(CCCCC2)C1=O | 0.164% (inactive)
Cc1ccc(S(=O)(=O)N[C@H]2CC[C@H](CC(=O)NCc3ccccc3F)O[C@@H]2CO)cc1 | 23.7% (active)
C[C@@H]1CN([C@@H](C)CO)S(=O)(=O)c2ccc(C#CCC3CCCC3)cc2O[C@@H]1CN(C)C | -3.23% (inactive)
CCC(=O)N1CCC2(CC1)CN(Cc1cccc(OC)c1)[C@@H](CO)c1[nH]c3cc(OC)ccc3c12 | -4.07% (inactive)
O=C(CN1CCC(O)(c2cccc(C(F)(F)F)c2)CC1)NCCc1ccccc1 | 24.3% (active)
CC(C)NC(=O)N(C)C[C@H]1Oc2c(NC(=O)Nc3ccc(F)cc3)cccc2C(=O)N([C@@H](C)CO)C[C@@H]1C | 10.9% (inactive)
O=C(C1CCCC1)N1CC2(C1)[C@H](c1ccccc1)[C@H](CO)N2CCC(F)(F)F | -9.33% (inactive)
C/C=C/c1ccc2c(c1)O[C@@H](CN(C)S(=O)(=O)c1ccc(F)cc1)[C@@H](C)CN([C@H](C)CO)S2(=O)=O | 1.09% (inactive)
Cc1ccc(S(=O)(=O)N(C)C[C@H]2OCc3ccccc3-c3ccccc3C(=O)N([C@@H](C)CO)C[C@@H]2C)cc1 | 0.795% (inactive)
O=C(C[C@@H]1C=C[C@@H](NC(=O)c2ccccc2)[C@H](CO)O1)NCCc1ccncc1 | -5.54% (inactive)
CC(C)NC(=O)Nc1cccc2c1O[C@@H](CN(C)Cc1ccc(C(=O)O)cc1)[C@@H](C)CN([C@H](C)CO)C2=O | -5.2% (inactive)
C[C@H](CO)N1C[C@H](C)[C@@H](CN(C)C)Oc2ccc(NS(=O)(=O)c3cccs3)cc2C1=O | -7.81% (inactive)
CO[C@H]1CN(C)C(=O)c2ccc(NS(=O)(=O)c3cn(C)cn3)cc2OC[C@H](C)N(C)C[C@H]1C | -10.1% (inactive)
C[C@H]1CN([C@@H](C)CO)C(=O)c2cc(Br)cnc2O[C@H]1CN(C)CC1CCCC1 | 7.93% (inactive)
COC(=O)C[C@H]1CC[C@H]2[C@@H](COc3ccc(NC(=O)C4CC4)cc3C(=O)N2C)O1 | -4.57% (inactive)
Cc1noc(C)c1NC(=O)Nc1ccc2c(c1)C(=O)N([C@H](C)CO)C[C@H](C)[C@H](CN(C)Cc1ccc(-c3ccccc3)cc1)O2 | 5.27% (inactive)
COc1ccc(S(=O)(=O)Nc2ccc3c(c2)CC(=O)N([C@H](C)CO)C[C@H](C)[C@@H](CN(C)C(=O)NC(C)C)O3)cc1 | 21.3% (active)
